Results on 9 compounds are retold here after ChEMBL document CHEMBL1961873, “Compounds: GSK PKIS; Assays: Nanosyn kinase panel” (2012).

Test [1] addresses MAP/microtubule affinity-regulating kinase 3 (Homo sapiens) (UniProt P27448). The conditions noted are these: at 1 µM.
Test [2] deals with T1, MAP/microtubule affinity-regulating kinase 4 (Homo sapiens) (UniProt Q96L34).
T1 sequence (whole entry): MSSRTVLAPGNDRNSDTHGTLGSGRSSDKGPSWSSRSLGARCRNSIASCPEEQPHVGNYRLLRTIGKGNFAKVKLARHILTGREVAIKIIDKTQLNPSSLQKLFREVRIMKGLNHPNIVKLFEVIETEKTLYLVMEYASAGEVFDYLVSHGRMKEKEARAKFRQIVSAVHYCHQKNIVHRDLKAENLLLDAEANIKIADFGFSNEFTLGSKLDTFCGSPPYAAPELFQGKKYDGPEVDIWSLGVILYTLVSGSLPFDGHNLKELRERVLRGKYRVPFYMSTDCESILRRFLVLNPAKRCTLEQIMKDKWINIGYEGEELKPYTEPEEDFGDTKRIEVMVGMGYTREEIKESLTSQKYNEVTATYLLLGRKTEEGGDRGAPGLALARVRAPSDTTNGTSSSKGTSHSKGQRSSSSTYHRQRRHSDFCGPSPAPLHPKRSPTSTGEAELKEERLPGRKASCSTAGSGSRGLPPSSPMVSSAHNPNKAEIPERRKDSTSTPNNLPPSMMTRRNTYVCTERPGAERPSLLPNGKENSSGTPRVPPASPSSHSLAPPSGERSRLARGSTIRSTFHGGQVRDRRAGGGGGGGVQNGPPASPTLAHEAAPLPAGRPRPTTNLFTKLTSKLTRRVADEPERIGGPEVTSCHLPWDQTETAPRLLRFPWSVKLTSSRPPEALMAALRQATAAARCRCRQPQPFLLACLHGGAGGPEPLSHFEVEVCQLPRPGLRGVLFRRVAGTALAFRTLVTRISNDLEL
The conditions noted are these: at 0.1 µM.

In test [3] the target is T1, MAP/microtubule affinity-regulating kinase 4 (Homo sapiens). The conditions noted are these: at 1 µM.
Test [4] has as its target Maternal embryonic leucine zipper kinase (Homo sapiens) (UniProt Q14680). The settings on record: at 0.1 µM.
For test [5] the target is unchanged. The conditions noted are these: at 1 µM.
Test [6] has as its target MAP kinase-interacting serine/threonine-protein kinase 1 (Homo sapiens) (UniProt Q9BUB5). The settings on record: at 0.1 µM.
Test [7] shares this target. The settings on record: at 1 µM.
For test [8], the target named is MAP kinase-interacting serine/threonine-protein kinase 2 (Homo sapiens) (UniProt Q9HBH9). The conditions noted are these: at 0.1 µM.
Chain of MAP kinase-interacting serine/threonine-protein kinase 2 (Homo sapiens) (Q9HBH9 whole entry, looked up): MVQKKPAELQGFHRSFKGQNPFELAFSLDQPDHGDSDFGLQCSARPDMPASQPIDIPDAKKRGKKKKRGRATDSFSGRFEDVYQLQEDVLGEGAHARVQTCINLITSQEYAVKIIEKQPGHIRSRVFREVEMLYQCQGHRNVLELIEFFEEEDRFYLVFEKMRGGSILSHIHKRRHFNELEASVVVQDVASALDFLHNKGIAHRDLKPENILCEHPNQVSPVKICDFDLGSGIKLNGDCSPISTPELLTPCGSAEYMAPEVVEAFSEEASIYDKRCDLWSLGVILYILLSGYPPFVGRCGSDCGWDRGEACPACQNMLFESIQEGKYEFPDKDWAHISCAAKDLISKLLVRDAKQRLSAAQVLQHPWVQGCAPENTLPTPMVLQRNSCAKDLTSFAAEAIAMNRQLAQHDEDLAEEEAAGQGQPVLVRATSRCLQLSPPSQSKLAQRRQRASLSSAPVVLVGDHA
Test [9] has the same target. The conditions noted are these: at 1 µM.
The target in test [10] is Serine/threonine-protein kinase MARK2 (Homo sapiens) (UniProt Q7KZI7). The conditions noted are these: at 0.1 µM.
Chain of Serine/threonine-protein kinase MARK2 (Homo sapiens) (Q7KZI7 whole entry): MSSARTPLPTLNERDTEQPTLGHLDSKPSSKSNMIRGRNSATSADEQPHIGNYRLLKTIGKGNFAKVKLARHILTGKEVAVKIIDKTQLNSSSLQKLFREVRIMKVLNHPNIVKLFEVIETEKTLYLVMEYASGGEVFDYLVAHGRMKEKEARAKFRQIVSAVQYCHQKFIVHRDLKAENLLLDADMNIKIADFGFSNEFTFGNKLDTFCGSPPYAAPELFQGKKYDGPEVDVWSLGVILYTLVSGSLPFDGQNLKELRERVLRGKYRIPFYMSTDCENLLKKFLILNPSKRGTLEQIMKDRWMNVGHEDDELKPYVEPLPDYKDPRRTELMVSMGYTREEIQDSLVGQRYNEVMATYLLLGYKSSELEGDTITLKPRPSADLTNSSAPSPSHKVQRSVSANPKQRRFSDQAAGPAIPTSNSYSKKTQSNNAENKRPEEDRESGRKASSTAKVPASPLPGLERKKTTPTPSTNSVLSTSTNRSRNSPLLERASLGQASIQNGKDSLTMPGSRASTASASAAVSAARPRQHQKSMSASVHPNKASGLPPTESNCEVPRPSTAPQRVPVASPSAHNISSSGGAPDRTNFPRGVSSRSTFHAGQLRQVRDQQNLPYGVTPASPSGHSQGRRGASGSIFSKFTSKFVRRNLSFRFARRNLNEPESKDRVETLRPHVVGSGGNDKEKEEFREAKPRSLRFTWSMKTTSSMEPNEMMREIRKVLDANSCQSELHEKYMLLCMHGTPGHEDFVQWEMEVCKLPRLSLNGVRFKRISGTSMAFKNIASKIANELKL
The target is the same in test [11]. The conditions noted are these: at 1 µM.
In test [12] the target is PAS domain-containing serine/threonine-protein kinase (Homo sapiens) (UniProt Q96RG2). The settings on record: at 0.1 µM.
Chain of PAS domain-containing serine/threonine-protein kinase (Homo sapiens) (Q96RG2 whole entry, the tested form may be a part): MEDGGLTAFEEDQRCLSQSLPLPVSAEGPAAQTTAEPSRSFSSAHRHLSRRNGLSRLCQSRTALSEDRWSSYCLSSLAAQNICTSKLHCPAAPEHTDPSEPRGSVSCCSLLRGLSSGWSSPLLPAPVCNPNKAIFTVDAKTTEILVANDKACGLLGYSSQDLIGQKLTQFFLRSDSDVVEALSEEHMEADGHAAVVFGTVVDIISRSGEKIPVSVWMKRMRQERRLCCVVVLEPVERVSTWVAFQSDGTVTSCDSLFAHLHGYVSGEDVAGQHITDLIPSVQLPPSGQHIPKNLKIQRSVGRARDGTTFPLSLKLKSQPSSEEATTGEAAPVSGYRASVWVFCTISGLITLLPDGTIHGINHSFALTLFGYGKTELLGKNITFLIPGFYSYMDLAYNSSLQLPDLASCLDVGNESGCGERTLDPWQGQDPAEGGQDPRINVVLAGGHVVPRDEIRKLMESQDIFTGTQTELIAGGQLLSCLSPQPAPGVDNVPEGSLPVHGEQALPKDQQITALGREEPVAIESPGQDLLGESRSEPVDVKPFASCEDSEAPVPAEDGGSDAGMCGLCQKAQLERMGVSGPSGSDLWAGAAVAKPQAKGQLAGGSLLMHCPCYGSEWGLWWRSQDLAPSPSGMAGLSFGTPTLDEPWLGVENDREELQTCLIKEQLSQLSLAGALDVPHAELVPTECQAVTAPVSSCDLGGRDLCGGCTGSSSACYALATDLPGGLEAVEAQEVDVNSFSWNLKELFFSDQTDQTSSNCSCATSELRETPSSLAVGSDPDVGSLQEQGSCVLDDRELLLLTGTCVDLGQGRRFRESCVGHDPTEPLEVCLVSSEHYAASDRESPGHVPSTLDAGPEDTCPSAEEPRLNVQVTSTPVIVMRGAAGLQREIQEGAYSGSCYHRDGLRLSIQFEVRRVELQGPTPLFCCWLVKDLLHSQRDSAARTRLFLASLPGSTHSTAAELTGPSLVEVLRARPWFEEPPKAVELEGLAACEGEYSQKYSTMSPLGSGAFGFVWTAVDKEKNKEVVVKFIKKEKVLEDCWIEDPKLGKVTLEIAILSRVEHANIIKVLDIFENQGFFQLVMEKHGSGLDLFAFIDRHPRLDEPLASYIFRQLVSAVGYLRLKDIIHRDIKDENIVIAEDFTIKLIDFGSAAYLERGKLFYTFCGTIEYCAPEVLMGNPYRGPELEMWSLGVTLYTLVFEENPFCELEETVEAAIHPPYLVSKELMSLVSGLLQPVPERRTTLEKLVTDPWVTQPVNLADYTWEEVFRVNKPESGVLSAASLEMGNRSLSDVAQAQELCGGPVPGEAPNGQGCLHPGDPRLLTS
Test [13] shares this target. The conditions noted are these: at 1 µM.
Test [14] concerns the target Phosphorylase b kinase gamma catalytic chain, skeletal muscle/heart isoform (Homo sapiens) (UniProt Q16816). The settings on record: at 0.1 µM.
Test [15] shares this target. The settings on record: at 1 µM.
In test [16] the target is T2, Phosphorylase b kinase gamma catalytic chain, liver/testis isoform (Homo sapiens) (UniProt P15735).
T2 sequence (whole entry): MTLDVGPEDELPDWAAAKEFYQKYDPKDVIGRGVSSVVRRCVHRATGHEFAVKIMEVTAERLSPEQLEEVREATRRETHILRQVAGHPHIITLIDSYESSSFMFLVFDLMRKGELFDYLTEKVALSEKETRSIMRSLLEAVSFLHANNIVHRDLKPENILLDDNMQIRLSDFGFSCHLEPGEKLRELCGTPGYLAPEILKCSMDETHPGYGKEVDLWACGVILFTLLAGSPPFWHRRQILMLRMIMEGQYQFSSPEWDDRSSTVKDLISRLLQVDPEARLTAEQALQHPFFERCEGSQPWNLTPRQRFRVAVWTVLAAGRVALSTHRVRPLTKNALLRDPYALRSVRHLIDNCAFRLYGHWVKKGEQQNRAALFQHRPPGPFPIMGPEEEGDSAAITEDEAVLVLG
The conditions noted are these: at 0.1 µM.

The target of test [17] is T2, Phosphorylase b kinase gamma catalytic chain, liver/testis isoform (Homo sapiens). The conditions noted are these: at 1 µM.
Test [18] addresses Serine/threonine-protein kinase pim-1 (Homo sapiens) (UniProt P11309). The settings on record: at 0.1 µM.
Test [19] has the same target. The settings on record: at 1 µM.
The target of test [20] is Serine/threonine-protein kinase pim-2 (Homo sapiens) (UniProt Q9P1W9). The conditions noted are these: at 0.1 µM.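 Note: reported value is the mean percent inhibition of PIM2, measured in the GSK PKIS kinase inhibitor set screen.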
Chain of Serine/threonine-protein kinase pim-2 (Homo sapiens) (Q9P1W9 whole entry, looked up): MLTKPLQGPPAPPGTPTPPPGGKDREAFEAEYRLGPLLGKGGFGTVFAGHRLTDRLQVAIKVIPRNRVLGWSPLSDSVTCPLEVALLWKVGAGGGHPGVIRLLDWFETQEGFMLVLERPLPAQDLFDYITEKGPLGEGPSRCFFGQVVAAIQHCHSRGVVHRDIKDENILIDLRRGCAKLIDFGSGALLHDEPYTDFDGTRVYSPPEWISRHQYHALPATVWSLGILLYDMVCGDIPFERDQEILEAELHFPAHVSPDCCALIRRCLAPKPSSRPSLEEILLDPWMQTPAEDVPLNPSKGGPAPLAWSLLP

Chain of Phosphorylase b kinase gamma catalytic chain, skeletal muscle/heart isoform (Homo sapiens) (Q16816 whole entry, looked up, canonical isoform): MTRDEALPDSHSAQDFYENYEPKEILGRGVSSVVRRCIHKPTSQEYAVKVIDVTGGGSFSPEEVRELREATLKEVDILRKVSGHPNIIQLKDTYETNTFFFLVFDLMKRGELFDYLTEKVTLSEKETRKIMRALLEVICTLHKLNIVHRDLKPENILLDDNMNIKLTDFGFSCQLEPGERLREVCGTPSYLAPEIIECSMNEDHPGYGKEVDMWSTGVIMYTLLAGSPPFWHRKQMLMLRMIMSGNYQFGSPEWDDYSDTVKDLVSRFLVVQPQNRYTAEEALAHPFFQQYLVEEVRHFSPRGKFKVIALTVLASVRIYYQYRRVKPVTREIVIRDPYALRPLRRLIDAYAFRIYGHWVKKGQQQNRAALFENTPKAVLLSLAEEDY
Chain of Maternal embryonic leucine zipper kinase (Homo sapiens) (Q14680 whole entry, looked up): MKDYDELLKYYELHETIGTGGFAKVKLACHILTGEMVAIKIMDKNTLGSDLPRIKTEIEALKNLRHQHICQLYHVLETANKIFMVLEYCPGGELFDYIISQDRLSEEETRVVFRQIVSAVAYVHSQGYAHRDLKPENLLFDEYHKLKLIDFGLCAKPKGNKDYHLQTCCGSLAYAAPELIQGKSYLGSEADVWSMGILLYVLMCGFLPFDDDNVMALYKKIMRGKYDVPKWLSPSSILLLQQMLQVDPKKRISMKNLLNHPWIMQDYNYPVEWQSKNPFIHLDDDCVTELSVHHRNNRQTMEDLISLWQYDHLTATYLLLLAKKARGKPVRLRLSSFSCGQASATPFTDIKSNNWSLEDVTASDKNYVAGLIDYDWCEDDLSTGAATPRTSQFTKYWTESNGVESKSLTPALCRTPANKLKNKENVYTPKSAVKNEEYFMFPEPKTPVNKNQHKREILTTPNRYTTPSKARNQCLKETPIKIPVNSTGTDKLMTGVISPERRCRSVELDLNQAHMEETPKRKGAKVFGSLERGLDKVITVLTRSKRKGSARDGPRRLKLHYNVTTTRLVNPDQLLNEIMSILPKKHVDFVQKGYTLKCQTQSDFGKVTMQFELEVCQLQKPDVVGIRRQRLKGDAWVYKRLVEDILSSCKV
Chain of MAP/microtubule affinity-regulating kinase 3 (Homo sapiens) (P27448 whole entry, looked up): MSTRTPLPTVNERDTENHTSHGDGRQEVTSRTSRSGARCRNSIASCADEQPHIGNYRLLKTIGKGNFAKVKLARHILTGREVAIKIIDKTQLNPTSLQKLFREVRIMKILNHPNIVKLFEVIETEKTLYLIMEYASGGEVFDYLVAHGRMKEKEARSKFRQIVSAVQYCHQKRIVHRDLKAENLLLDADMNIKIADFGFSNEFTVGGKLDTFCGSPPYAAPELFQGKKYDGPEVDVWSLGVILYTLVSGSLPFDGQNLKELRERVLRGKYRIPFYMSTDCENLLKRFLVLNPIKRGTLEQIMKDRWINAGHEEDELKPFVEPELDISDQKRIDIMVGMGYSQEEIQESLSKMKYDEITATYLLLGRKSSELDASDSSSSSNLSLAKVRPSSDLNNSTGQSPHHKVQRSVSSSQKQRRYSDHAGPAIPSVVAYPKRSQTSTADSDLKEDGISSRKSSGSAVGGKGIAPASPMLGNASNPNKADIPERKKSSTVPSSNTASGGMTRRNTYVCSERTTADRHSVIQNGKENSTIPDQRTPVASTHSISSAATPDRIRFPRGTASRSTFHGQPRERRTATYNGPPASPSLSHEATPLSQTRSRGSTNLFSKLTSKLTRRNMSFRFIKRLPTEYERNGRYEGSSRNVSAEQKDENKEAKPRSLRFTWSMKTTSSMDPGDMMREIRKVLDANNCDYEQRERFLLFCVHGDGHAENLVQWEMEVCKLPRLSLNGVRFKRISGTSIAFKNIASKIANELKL
Chain of Serine/threonine-protein kinase pim-1 (Homo sapiens) (P11309 whole entry, looked up): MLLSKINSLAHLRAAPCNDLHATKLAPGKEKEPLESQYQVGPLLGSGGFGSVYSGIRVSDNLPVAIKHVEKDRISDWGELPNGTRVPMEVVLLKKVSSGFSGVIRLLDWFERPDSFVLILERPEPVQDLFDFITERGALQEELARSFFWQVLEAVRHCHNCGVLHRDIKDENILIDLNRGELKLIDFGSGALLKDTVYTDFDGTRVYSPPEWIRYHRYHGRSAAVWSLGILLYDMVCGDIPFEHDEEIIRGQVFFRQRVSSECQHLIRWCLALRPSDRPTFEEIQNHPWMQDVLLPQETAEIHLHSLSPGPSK

In the case of `NCc1ccc(-n2c(-c3nonc3N)nc3cnccc32)cc1`, the inhibition – broadly, the relative decrease from the control value, in per cent – in test [1] came to 22.6%; in test [2], 4.49%; in [3], 13.3%; in test [4], 33.9%; in test [5], 88.2%; in test [6], 4.41%. The inhibition in test [7] was 13.6%; in test [8], 1.06%; in [9], 10.1%; in test [10], 4.09%; in test [11], 23.4%; in test [12], 0%. Further, the inhibition turned out to be 2.53% in test [13]; 7.71% in test [14]; 16% in [15]; 6.79% in test [16]; 4.79% in test [17]; 34.4% in test [18]. In addition, the inhibition in [19] worked out at 82.8%; in test [20], 8.18%.
As to `C[C@@H](Oc1cc(-n2cnc3ccc(OC4CCN(C)CC4)cc32)sc1C(N)=O)c1ccccc1Cl`, the inhibition in test [1] was determined as 8.01%; in [2] it was 2.31%; in test [3] it was 5.68%; in test [4], 6.66%; in test [5], 26.9%; in [6], 3.58%. In addition, the inhibition was 17.6% in [7]; 3.77% in [8]; 21% in [9]; 2.47% in [10]; 9.93% in [11]; -0.56% in test [12]. In addition, the inhibition in [13] amounted to 0.38%; in test [14], 2.08%; in test [15], 5.16%; in [16] it was 5.55%; in [17], 4.86%; in [18], 16.1%. In addition, the inhibition in test [19] was 65.3%; in test [20] it was -4.35%.
Take `Cc1nnc(-c2ccc(C)c(-c3ccc(C(=O)NCc4ccc(Cl)cc4)cc3)c2)o1`: the inhibition in [1] was -1.1%; in [2], 2.02%; in [3], 1.96%; in test [4] it was 4.87%; in test [5] it was 5.52%; in [6] it was 2.03%. Also, the inhibition was 6.45% in test [7]; 0.86% in test [8]; 1.57% in test [9]; 1.6% in test [10]; 2.93% in test [11]; -0.31% in [12]. In addition, the inhibition in test [13] turned out to be 0.36%; in test [14], 4.66%; in test [15], 5.75%; in test [16], 5.44%; in [17], 5.11%; in test [18], 0.2%. The inhibition in test [19] was 1.19%; in [20] it was -3.59%.
Take `COc1ccc(C2=C(N3CCc4ccccc43)C(=O)NC2=O)cc1`: the inhibition in test [1] was 4.14%; in [2] it was 1.18%; in test [3], 2.26%; in test [4], 4.31%; in [5], 7.73%; in test [6], 3.88%. For the same compound, the inhibition in test [7] was 6.21%; in test [8], 1.85%; in test [9], 4.28%; in [10], -0.02%; in [11], 1.74%; in [12] it was 0.07%. Moreover, the inhibition in test [13] is -0.29%; in test [14], 3.26%; in test [15] it was 6.35%; in test [16] it was 7.25%; in test [17], 4.69%; in test [18] it was 0.52%. In addition, the inhibition turned out to be 4.09% in test [19] and 0.18% in test [20].
In the case of `Cc1ccc(C(=O)NC2CCC2)cc1-c1ccc(C(=O)NCC2CC2)cc1`, the inhibition stood at 0.6% in test [1]; 0.84% in [2]; 0.72% in [3]; 3.33% in test [4]; 1.69% in [5]; 0.33% in [6]. The inhibition in [7] was determined as 3.09%; in [8], 0.84%; in test [9], 1.97%; in test [10], 0.5%; in test [11], 0.79%; in test [12], 0.3%. The inhibition was -1.21% in [13]; 2.32% in test [14]; 2.85% in [15]; 3.61% in [16]; 2% in test [17]; 0.78% in test [18]. Besides, the inhibition was 1.55% in test [19] and -0.51% in test [20].
`C#Cc1cccc(Nc2ncnc3ccc(OCCCCNCCS(C)(=O)=O)cc23)c1`: the inhibition in test [1] is 6.08%; in test [2], 2.28%; in test [3], 3.56%; in test [4], 3.6%; in test [5] it was 8.09%; in test [6], 9.11%. The inhibition in test [7] was determined as 46.7%; in [8], 4.73%; in [9], 31.8%; in test [10], 1.67%; in test [11], 2.74%; in [12], 0.02%. Moreover, the inhibition turned out to be 4.19% in test [13]; 5.74% in [14]; 19% in test [15]; 5.8% in test [16]; 6.86% in test [17]; 6.27% in [18]. Besides, the inhibition was 39.5% in [19] and -2.91% in test [20].
Turning to `Fc1ccc(-c2nc3n(c2-c2ccncc2)CCS3)cc1`, the inhibition in test [1] is -0.12%; in [2], 2.4%; in [3] it was 3.63%; in [4] it was 4.86%; in test [5] it was 6.72%; in test [6], 1.57%. In addition, the inhibition is 4.14% in [7]; -2.37% in [8]; 0.35% in test [9]; 0.46% in test [10]; 1.88% in test [11]; -0.27% in [12]. Further, the inhibition in test [13] was -1.64%; in test [14] it was 5.2%; in test [15], 4.39%; in test [16] it was 4.24%; in test [17], 2.33%; in test [18] it was 0.77%. Moreover, the inhibition in test [19] is 2.11%; in test [20] it was -3.25%.
Regarding `CNC(=O)c1cncc(/C=C/c2c(C)cccc2C)c1`, the inhibition in test [1] is 2%; in test [2] it was -0.27%; in test [3] it was 1.46%; in [4], -1.92%; in test [5], 0.37%; in test [6] it was -0.2%. Moreover, the inhibition in [7] came out at 8.06%; in [8], 0.57%; in test [9], 5.36%; in test [10] it was 0.03%; in test [11], 0.9%; in test [12] it was 1.4%. The inhibition in test [13] is 0.92%; in test [14], 0.1%; in test [15], -0.59%; in test [16], 2.11%; in test [17] it was 0.8%; in test [18] it was 0.92%. The figures for the inhibition in test [19] and in test [20] were 1.36% and -4.04%, respectively.
With `Fc1ccc(-c2ncn(C3CCNCC3)c2-c2ccnc(Oc3ccc(Oc4ccccc4)cc3)n2)cc1`, the inhibition worked out at 2.05% in test [1]; 0.75% in test [2]; 2.59% in test [3]; 6.35% in [4]; 11.1% in test [5]; 1.1% in test [6]. The inhibition in test [7] was 1.53%; in test [8] it was 0.72%; in [9] it was 1.76%; in test [10], 2.71%; in [11], 4.07%; in test [12] it was -2.03%. Besides, the inhibition in [13] is -0.39%; in [14] it was 0.96%; in test [15] it was -5.23%; in test [16], 5.51%; in test [17], 6.26%; in test [18], 0.09%. Besides, the inhibition was 0.87% in [19] and -0.33% in [20].
